Assay [1] in a line: antimalarial activity against Dd2 strain (AID 2302;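 active = growth inhibition above 50% at the single 2 µM test dose, taken to imply half-maximal potency below 2 µM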;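 also: 0% = DMSO untreated growth and 100% = chloroquine plus artemisinin killed control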). The settings on record: P. falciparum Dd2 in RBCs, LDH growth readout, 72 h; at 2 µM; active compounds read high.
Assay [2] in a line: HepG2 cytotoxicity, primary screen, cytotoxicity control for P. falciparum antimalarial project, cell-based, ATP luminescence (AID 2303;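 active = inhibition above 50%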;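 also: 0% = DMSO wells and 100% = digitonin-killed cells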). The settings on record: HepG2 viability, 24-48 h, at 10 µM, active compounds read high.
Assay [3] has as its target L-lactate dehydrogenase (Plasmodium falciparum (isolate CDC / Honduras)) (UniProt Q27743). Put plainly: PfLDH activity inhibition – cell lysate, 3D7 strain, counter-screen for P. falciparum growth inhibition project (AID 2304).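 Also: 0% = vehicle and 100% = reference inhibitor.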 The settings on record: P. falciparum 3D7 crude extract, LDH APAD/NBT absorbance; at 2 µM; active compounds read high. (In general: The purpose of a counterscreen is to sort out artefacts and off-target activity.)

Assay [4] can be described thus: inhibition of 3D7 malaria parasite growth – strain 3D7 (AID 2306).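 Also: 0% = DMSO wells and 100% = chloroquine plus artemisinin control wells.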 The settings on record: P. falciparum 3D7 erythrocytic growth, LDH absorbance, 72 h; at 2 µM; active compounds read high.
Assay [5] concerns the target Calcium-dependent protein kinase 1 (Plasmodium falciparum (isolate 3D7)) (UniProt P62344). Nature of the assay: PfCDPK1 kinase inhibitors, biochemical, TCAMS library (AID 1159585; cut-off not given, nearly all actives have IC50 up to about 0.98 µM;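 also: inhibitors leave more ATP so luminescence rises with inhibition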). The settings on record: recombinant PfCDPK1, Kinase-Glo ATP depletion luminescence. Background: Kinase-Glo measures the ATP left after a reaction by luminescence.
The target of assay [6] is Plasmodium falciparum protein kinase 6 (PK6, PF3D7_1337100) (UniProt Q8IDW1). Nature of the assay: PfPK6 kinase inhibitors, biochemical, TCAMS library (AID 1159586). The settings on record: recombinant PfPK6, Kinase-Glo ATP depletion luminescence.
Chain of Plasmodium falciparum protein kinase 6 (PK6, PF3D7_1337100) (Q8IDW1 1-305): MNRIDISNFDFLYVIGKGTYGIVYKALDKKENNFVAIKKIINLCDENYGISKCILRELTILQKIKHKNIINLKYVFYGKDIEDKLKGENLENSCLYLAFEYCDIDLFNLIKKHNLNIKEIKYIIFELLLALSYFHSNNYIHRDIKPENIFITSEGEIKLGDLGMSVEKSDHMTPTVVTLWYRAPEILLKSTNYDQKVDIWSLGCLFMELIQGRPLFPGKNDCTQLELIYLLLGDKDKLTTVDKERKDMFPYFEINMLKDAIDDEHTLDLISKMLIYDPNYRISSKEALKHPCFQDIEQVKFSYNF
The target in assay [7] is Protein kinase 7 (PK7), Plasmodium falciparum 3D7 (PF3D7_0213400) (UniProt Q7YTF7). Nature of the assay: inhibition of Plasmodium PK7 catalytic activity – biochemical, TCAMS antimalarial set, Kinase-Glo luminescence (AID 1159587). The settings on record: recombinant PfPK7, Kinase-Glo ATP depletion luminescence.
Chain of Protein kinase 7 (PK7), Plasmodium falciparum 3D7 (PF3D7_0213400) (Q7YTF7 1-343): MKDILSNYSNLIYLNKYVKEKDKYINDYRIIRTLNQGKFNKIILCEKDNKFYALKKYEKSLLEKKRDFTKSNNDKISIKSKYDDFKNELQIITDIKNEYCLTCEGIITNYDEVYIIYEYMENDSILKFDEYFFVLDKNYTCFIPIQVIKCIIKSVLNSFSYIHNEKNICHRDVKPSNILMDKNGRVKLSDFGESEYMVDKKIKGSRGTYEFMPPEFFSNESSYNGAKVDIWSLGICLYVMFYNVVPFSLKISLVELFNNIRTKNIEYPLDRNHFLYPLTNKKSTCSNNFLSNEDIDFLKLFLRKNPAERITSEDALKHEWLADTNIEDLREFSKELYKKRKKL
Assay [8] concerns the target Calcium-dependent protein kinase 4 (Plasmodium falciparum (isolate 3D7)) (UniProt Q8IBS5). Nature of the assay: PfCDPK4 kinase inhibitors, biochemical, TCAMS library (AID 1159588; cut-off not given, nearly all actives have IC50 up to about 0.91 µM). The settings on record: recombinant PfCDPK4, Kinase-Glo ATP depletion luminescence.

Structures are written as SMILES. A number with no mark means an inactive call. For some of these results: Entries with a potency or affinity are not part of this list. Calls of active or inactive are those of the source. Unless noted, no rule for the calls is given here.

Chain of L-lactate dehydrogenase (Plasmodium falciparum (isolate CDC / Honduras)) (Q27743 whole entry, looked up): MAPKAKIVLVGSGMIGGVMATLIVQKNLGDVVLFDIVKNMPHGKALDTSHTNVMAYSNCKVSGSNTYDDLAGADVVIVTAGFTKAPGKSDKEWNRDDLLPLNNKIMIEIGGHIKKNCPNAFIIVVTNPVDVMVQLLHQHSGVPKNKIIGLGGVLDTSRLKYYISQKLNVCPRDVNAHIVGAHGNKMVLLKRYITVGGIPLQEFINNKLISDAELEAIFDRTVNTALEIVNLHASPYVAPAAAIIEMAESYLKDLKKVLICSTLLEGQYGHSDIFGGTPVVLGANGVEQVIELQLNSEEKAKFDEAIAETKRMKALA
Chain of Calcium-dependent protein kinase 4 (Plasmodium falciparum (isolate 3D7)) (Q8IBS5 whole entry, looked up): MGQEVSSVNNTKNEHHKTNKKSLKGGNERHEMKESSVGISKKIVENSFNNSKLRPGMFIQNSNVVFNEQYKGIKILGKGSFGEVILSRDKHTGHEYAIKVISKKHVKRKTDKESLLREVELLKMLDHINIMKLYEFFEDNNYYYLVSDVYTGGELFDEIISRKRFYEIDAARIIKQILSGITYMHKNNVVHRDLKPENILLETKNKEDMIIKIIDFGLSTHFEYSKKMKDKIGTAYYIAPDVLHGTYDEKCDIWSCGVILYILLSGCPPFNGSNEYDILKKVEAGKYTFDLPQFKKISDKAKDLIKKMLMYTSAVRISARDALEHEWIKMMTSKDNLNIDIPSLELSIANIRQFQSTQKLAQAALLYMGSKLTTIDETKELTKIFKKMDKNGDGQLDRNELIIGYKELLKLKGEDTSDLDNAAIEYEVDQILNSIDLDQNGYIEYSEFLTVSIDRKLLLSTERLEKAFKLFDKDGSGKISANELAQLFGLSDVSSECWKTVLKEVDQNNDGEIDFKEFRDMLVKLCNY
Chain of Calcium-dependent protein kinase 1 (Plasmodium falciparum (isolate 3D7)) (P62344 whole entry, looked up): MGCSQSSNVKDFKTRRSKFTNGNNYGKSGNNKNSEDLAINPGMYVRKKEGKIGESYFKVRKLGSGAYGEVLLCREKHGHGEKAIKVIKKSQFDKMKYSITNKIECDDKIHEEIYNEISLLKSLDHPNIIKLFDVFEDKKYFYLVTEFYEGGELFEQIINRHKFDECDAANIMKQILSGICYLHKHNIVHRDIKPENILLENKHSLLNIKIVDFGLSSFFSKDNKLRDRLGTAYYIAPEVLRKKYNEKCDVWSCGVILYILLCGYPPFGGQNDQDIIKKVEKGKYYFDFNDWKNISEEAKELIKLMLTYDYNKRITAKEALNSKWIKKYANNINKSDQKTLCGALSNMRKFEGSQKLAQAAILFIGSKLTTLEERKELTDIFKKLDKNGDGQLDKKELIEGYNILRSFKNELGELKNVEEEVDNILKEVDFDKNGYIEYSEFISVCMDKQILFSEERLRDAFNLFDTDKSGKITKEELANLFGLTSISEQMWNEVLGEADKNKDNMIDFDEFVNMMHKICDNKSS

As to `Cc1noc(C)c1CN1CCCN(c2ccc3c(c2)CCN(Cc2ccc(-c4ncc[nH]4)cc2)CC3)CC1`, the growth inhibition in assay [1] is 39%; in assay [4], 98% (active). In addition, the inhibition is 1% in assay [2] and 2% in assay [3]. Further, the result in assay [5], in assay [6], in assay [7] and in assay [8] was inactive.

In the case of `COc1cccc(OCC2CCCN(CCCCNC(=O)c3ccc(NC(=O)c4ccc(Cl)cc4)cc3)C2)c1` (stereo not given), the growth inhibition in assay [1] was 49%; in assay [4], 100% (active). Moreover, the values for the inhibition in assay [2] and in assay [3] were 33% and 7%, respectively. In addition, the outcome in assay [5], in assay [6], in assay [7] and in assay [8] was inactive.

For `COc1cc(F)c2ncc(Cl)c([C@@H](O)CN3CCC(NCc4cc5c(cn4)OCCO5)CC3)c2c1`, the results for the growth inhibition in assay [1] and in assay [4] were 100% (active) and 101% (active), respectively. The inhibition in assay [2] was 11%; in assay [3] it was 2%. Further, the outcome in assay [5], in assay [6], in assay [7] and in assay [8] was inactive.

`CC(C)CCN=C(N)Nc1ccc(OCCCOc2ccc(NC(N)=NCCC(C)C)cc2)cc1`: the growth inhibition in assay [1] is 95% (active); in assay [4], 100% (active). Further, the inhibition in assay [2] was 0%; in assay [3] it was -3%. The outcome in assay [5], in assay [6], in assay [7] and in assay [8] was inactive.

In the case of `CSc1cccc(Nc2nc3ccc(S(=O)(=O)NCC(C)C)cc3n2C(C)C(C)C)c1` (stereo not given), the growth inhibition was 91% (active) in assay [1] and 93% (active) in assay [4]. Moreover, the inhibition in assay [2] was 3%; in assay [3], -2%. The result in assay [5], in assay [6], in assay [7] and in assay [8] was inactive.

Regarding `O=C(Nc1ccc(-c2cccc(CN3CCC(O)CC3)c2)cc1)c1cccc(Cl)c1`, the growth inhibition in assay [1] is 14%; in assay [4], 94% (active). Further, the inhibition in assay [2] was 50% (active); in assay [3], 3%. Also, the outcome in assay [5], in assay [6], in assay [7] and in assay [8] was inactive.

As for `CCC(O)c1ccc(Br)cc1NC(=O)c1cccc(Cl)c1` (stereo not given), the growth inhibition is 52% (active) in assay [1] and 80% (active) in assay [4]. For the same compound, the values for the inhibition in assay [2] and in assay [3] were -3% and -5%, respectively. In addition, the outcome in assay [5], in assay [6], in assay [7] and in assay [8] was inactive.

Take `CNC(=O)c1cnc(Nc2ccc(N3CCN(C)CC3)cc2)nc1Nc1ccccc1OC`: the growth inhibition in assay [1] is 84% (active); in assay [4], 100% (active). The figures for the inhibition in assay [2] and in assay [3] were 8% and 2%, respectively. The result in assay [5], in assay [6], in assay [7] and in assay [8] was inactive.

Consider `COc1ccc(Cl)cc1NC(=O)Nc1ccnc2ccccc12`, for which the growth inhibition in assay [1] was 44%; in assay [4], 101% (active). Besides, the results for the inhibition in assay [2] and in assay [3] were 13% and -6%, respectively. Also, the outcome in assay [5], in assay [6], in assay [7] and in assay [8] was inactive.

Take `NCC1CCCN1Cc1cccc(-c2ccc(-c3nc4ccc(C(F)(F)F)cc4[nH]3)cc2)c1` (stereo not given): the growth inhibition in assay [1] is 95% (active); in assay [4] it was 100% (active). Further, the inhibition is 20% in assay [2] and 0% in assay [3]. Moreover, the outcome in assay [5], in assay [6], in assay [7] and in assay [8] was inactive.

Regarding `COCCNCc1cccc(-c2ccc3c(Nc4ccc(F)cc4Cl)ccnc3c2)c1`, the growth inhibition in assay [1] was 100% (active); in assay [4], 103% (active). Also, the inhibition in assay [2] is 8%; in assay [3], 3%. Besides, the outcome in assay [5], in assay [6], in assay [7] and in assay [8] was inactive.

With `COC(=O)[C@@H](NC(=O)[C@H](Cc1ccc(OC)c(OC)c1)Nc1ccc(C#N)c2ccccc12)c1ccc(O)cc1`, the figures for the growth inhibition in assay [1] and in assay [4] were 100% (active) and 101% (active), respectively. The inhibition in assay [2] is 6%; in assay [3], 5%. Besides, the result in assay [5], in assay [6], in assay [7] and in assay [8] was inactive.

In the case of `COc1ccc(CNCc2ccc(F)cc2)cc1-c1ccc(S(=O)(=O)NCCN2CCCC2)cc1`, the growth inhibition in assay [1] is 25%; in assay [4], 91% (active). Moreover, the values for the inhibition in assay [2] and in assay [3] were 38% and 0%, respectively. For the same compound, the result in assay [5], in assay [6], in assay [7] and in assay [8] was inactive.

Take `OC(CNCc1ccccc1OCc1ccccc1)c1cccc(Br)c1` (stereo not given): the growth inhibition is 97% (active) in assay [1] and 100% (active) in assay [4]. In addition, the inhibition in assay [2] is -1%; in assay [3], 0%. Further, the outcome in assay [5], in assay [6], in assay [7] and in assay [8] was inactive.

`COc1ccc(NC(=O)[C@H](CC(C)C)Nc2ccnc(NCCc3ccc(F)cc3)n2)cc1`: the growth inhibition in assay [1] was 22%; in assay [4], 86% (active). For the same compound, the inhibition in assay [2] was -6%; in assay [3], -2%. The result in assay [5], in assay [6], in assay [7] and in assay [8] was inactive.

Regarding `Cc1[nH]c(C)c(-c2ccc(-c3cccc(Cl)c3)nc2)c(=O)c1Cl`, the growth inhibition in assay [1] and in assay [4] was 97% (active) each time. Further, the inhibition was 15% in assay [2] and 0% in assay [3]. Moreover, the result in assay [5], in assay [6], in assay [7] and in assay [8] was inactive.

In the case of `Nc1ccc(-c2ccc3ccnc(N)c3c2)cn1`, the results for the growth inhibition in assay [1] and in assay [4] were 100% (active) and 101% (active), respectively. Further, the results for the inhibition in assay [2] and in assay [3] were 43% and 3%, respectively. In addition, the outcome in assay [5], in assay [6], in assay [7] and in assay [8] was inactive.

In the case of `COc1ccc2c(c1)CC(C)(C)NC2CCCCCCCCC1NC(C)(C)Cc2cc(OC)ccc21` (stereo not given), the growth inhibition in assay [1] is 62% (active); in assay [4], 98% (active). The inhibition is 42% in assay [2] and 0% in assay [3]. For the same compound, the result in assay [5], in assay [6], in assay [7] and in assay [8] was inactive.

`C=CCc1cc(Cc2cnc(N)nc2N)cc(CCC)c1OC`: the growth inhibition in assay [1] is 1%; in assay [4] it was 83% (active). Further, the inhibition was 3% in assay [2] and 0% in assay [3]. The outcome in assay [5], in assay [6], in assay [7] and in assay [8] was inactive.

As for `O=C(Nc1cccc(-c2ccc(CN3CCCC3)cc2)c1)c1cccc(Cl)c1`, the growth inhibition in assay [1] was 61% (active); in assay [4] it was 100% (active). For the same compound, the inhibition in assay [2] was 32%; in assay [3] it was -3%. For the same compound, the outcome in assay [5], in assay [6], in assay [7] and in assay [8] was inactive.

In general, inhibition refers to the change of the read-out against control, counted positive when it falls.
